Experimental data from PubChem BioAssay (EPA / NIEHS).
The source made the active and inactive calls. The calls were made as follows: active = hit-call score of the fitted dose curve at least 0.9, where 1 is the maximum; inactive = score below 0.9.

Key:
[1] = target: Bile acid receptor (Homo sapiens) (UniProt Q96RI1); assay: ATG_IR1_CIS: Attagene CIS-FACTORIAL HepG2 Assay for human Nuclear Receptor Subfamily 1 Group H Member 4 (NR1H4), IR1 submotif (AID 2282946); settings: IR1 reporter transcription, actives raise or lower the signal
Chain of Bile acid receptor (Homo sapiens) (Q96RI1 whole entry, looked up): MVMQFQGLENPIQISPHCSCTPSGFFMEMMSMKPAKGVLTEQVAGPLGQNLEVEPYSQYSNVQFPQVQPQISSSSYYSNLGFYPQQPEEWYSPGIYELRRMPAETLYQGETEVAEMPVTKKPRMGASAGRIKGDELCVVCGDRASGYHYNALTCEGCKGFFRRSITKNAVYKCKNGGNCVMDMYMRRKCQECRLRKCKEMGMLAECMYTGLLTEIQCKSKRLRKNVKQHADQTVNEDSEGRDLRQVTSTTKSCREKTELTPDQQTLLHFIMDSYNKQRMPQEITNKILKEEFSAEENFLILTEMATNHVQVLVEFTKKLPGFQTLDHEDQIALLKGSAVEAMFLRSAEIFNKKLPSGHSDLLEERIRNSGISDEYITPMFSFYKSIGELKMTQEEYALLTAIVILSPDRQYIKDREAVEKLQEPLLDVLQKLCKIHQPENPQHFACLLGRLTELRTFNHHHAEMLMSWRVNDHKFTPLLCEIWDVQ
How it was run: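 Transient MRTU transfection, HepG2; 24 h dosing; RNA → RT-PCR → 6-FAM primer extension → HpaI digest → capillary electrophoresis fluorescence. Gain/loss of signal fitted relative to DMSO.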

[2] = ATG_ISRE_CIS: Attagene CIS-FACTORIAL HepG2 Assay for human Interferon Regulatory Factor 1 (IRF1) binding to an Interferon-Stimulated Response Element (ISRE) (AID 2282948); settings: HepG2 ISRE cis-reporter (Attagene), mRNA transcription readout; actives raise or lower the signal
How it was run: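 HepG2 cells transiently transfected with multiplexed cis-promoter reporter units; after 24 h compound exposure, reporter mRNA quantified by RT-PCR, FAM labelling, HpaI digestion and capillary electrophoresis. Bidirectional fit versus DMSO baseline.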

[3] = ATG_M_32_CIS: Attagene CIS-FACTORIAL HepG2 Assay for M32 Transcription Factor (Internal Marker) (AID 2282949); settings: HepG2 Attagene cis-factorial M32 reporter, mRNA; actives raise or lower the signal;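 also: background control marker of the multiplexed CIS panel rather than a real target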
How it was run: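 Following 24 h chemical exposure of HepG2 cells transiently expressing cis-promoter reporter constructs, reporter transcript levels were determined by RT-PCR with fluorescent labelling and capillary electrophoresis, then fitted bidirectionally against DMSO.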

[4] = target: Hypoxia-inducible factor 1-alpha (Homo sapiens) (UniProt Q16665); assay: ATG_HIF1a_CIS: Attagene CIS-FACTORIAL HepG2 Assay for human Hypoxia Inducible Factor 1 (HIF1A) (AID 2282951); settings: HepG2 Attagene cis-factorial HIF1a reporter transcription; actives raise or lower the signal
Chain of Hypoxia-inducible factor 1-alpha (Homo sapiens) (Q16665 whole entry, looked up): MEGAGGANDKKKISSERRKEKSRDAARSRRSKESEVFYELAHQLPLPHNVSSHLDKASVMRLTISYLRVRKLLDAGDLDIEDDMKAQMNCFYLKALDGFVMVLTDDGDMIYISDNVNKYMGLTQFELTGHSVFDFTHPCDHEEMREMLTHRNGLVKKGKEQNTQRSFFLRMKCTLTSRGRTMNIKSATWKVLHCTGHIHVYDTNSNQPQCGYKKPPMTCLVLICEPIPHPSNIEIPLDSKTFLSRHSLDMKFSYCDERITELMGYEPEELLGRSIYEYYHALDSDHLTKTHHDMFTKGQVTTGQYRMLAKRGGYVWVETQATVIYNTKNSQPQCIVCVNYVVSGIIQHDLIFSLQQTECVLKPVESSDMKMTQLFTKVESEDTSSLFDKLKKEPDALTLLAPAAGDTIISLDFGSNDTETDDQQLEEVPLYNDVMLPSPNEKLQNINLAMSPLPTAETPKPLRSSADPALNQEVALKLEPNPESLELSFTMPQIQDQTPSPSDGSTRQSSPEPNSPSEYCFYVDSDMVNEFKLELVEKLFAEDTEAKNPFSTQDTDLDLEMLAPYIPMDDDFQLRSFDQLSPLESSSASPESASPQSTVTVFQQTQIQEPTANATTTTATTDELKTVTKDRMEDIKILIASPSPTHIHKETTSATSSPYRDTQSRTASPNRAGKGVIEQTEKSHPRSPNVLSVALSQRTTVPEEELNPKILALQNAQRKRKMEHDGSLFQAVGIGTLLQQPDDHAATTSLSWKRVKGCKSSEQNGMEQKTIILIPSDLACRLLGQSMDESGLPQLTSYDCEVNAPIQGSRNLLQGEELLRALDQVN
How it was run: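 Fluorescence intensity of capillary-separated, 6-FAM-labelled reporter amplicons gives mRNA induction in HepG2 cells carrying transfected cis-promoter reporter units; cells exposed 24 h, responses fitted up or down from DMSO.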

[5] = target: Hepatocyte nuclear factor 6 (Homo sapiens) (UniProt Q9UBC0); assay: ATG_HNF6_CIS: Attagene CIS-FACTORIAL HepG2 Assay for human Hepatocyte Nuclear Factor 6 (HNF6) (AID 2282952); settings: HepG2 Attagene cis-factorial HNF6 reporter transcription; actives raise or lower the signal
Chain of Hepatocyte nuclear factor 6 (Homo sapiens) (Q9UBC0 whole entry, looked up, the tested form may be a part): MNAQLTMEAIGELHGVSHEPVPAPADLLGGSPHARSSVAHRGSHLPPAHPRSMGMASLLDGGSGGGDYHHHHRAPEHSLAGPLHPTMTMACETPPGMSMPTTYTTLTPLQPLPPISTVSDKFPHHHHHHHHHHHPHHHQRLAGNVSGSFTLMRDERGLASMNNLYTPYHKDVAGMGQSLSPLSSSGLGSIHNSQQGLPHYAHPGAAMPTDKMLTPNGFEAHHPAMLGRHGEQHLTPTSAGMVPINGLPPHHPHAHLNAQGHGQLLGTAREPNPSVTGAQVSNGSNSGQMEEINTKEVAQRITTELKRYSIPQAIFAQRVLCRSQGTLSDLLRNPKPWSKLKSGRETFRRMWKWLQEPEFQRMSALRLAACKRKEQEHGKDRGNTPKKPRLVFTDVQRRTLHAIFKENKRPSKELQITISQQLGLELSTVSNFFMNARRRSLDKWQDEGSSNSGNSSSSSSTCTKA
How it was run: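 Reporter mRNA induction or loss in HepG2 after 24 h exposure; transient cis-MRTU transfection; fragments quantified by capillary electrophoresis; bidirectional analysis, DMSO as negative control.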

[6] = ATG_MRE_CIS: Attagene CIS-FACTORIAL HepG2 Assay for human Metal Responsive Element (MRE) (AID 2282954); settings: HepG2 MRE cis-reporter transcription, Attagene multiplex; actives raise or lower the signal
How it was run: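 HepG2 cells transiently transfected with multiple cis-element reporter units measure endogenous MTF1-driven transcription. After 24 h compound exposure, reporter mRNA is quantified by RT-PCR with 6-FAM labelling, HpaI digestion and capillary electrophoresis; bidirectional fits versus DMSO.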

[7] = ATG_PBREM_CIS: Attagene CIS-FACTORIAL HepG2 Assay for human Phenobarbital-responsive Enhancer Module (PBREM) (AID 2282955); settings: HepG2 PBREM cis-reporter, Attagene multiplexed transcription; actives raise or lower the signal
How it was run: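 Cells were transfected with cis-element reporter units and treated for 24 h, after which RNA was extracted and reporter transcripts measured by RT-PCR and capillary electrophoresis.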

[8] = ATG_M_06_CIS: Attagene CIS-FACTORIAL HepG2 Assay for M06 Transcription Factor (Internal Marker) (AID 2282950); settings: HepG2 Attagene CIS-FACTORIAL M06 internal marker reporter; actives raise or lower the signal
How it was run: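 Measured 24 h post-dosing in transiently transfected HepG2 cells, this internal-marker endpoint reports reporter mRNA via RT-PCR with fluorescent primer extension and capillary electrophoresis. DMSO served as negative control and baseline for bidirectional fitting.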

[9] = target: Heat shock factor protein 1 (Homo sapiens) (UniProt Q00613); assay: ATG_HSE_CIS: Attagene CIS-FACTORIAL HepG2 Assay for human Heat Shock Transcription Factor 1 (HSE) (AID 2282953); settings: HepG2 HSE cis-reporter, Attagene RNA transcription; actives raise or lower the signal
Chain of Heat shock factor protein 1 (Homo sapiens) (Q00613 whole entry, looked up): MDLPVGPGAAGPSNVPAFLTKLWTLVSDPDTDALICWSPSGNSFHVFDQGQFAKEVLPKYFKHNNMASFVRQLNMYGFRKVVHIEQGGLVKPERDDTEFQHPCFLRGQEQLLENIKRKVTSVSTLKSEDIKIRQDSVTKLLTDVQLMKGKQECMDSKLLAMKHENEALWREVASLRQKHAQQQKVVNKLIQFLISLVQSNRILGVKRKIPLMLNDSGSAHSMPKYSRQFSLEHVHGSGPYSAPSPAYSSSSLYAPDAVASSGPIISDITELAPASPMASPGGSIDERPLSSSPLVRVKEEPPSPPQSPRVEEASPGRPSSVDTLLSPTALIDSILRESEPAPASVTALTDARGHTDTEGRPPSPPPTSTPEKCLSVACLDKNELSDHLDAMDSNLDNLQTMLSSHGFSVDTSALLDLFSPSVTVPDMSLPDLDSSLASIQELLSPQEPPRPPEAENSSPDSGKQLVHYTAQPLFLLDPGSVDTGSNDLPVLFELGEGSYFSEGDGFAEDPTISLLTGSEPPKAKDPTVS
How it was run: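 Reporter mRNA induction in HepG2 is measured 24 h after dosing, using transiently transfected multiplexed cis-regulated reporter units. Signal comes from capillary electrophoresis of labelled RT-PCR products, with DMSO as negative control.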

[10] = ATG_GRE_CIS: Attagene CIS-FACTORIAL HepG2 Assay for human Glucocorticoid Response Elements (GRE) (AID 2282947); settings: HepG2 GRE cis-reporter, Attagene multiplex mRNA; actives raise or lower the signal
How it was run: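 HepG2 cells transiently transfected with multiple cis-promoter reporter units measure endogenous TF activity; 24 h compound exposure. Reporter mRNA quantified by RT-PCR, FAM labelling, HpaI digestion and capillary electrophoresis; bidirectional fit vs DMSO baseline.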

Measured: AC50

CCCCCC(=O)CC
not listed: [8] | [9] | [10]
inactive: all other assays above

N#Cc1cscn1
not listed: [9] | [10]
inactive: all other assays above

O=C1c2ccccc2C(=O)c2c(O)ccc(O)c21
not listed: [4] | [10]
inactive: all other assays above

C[C@H]1C[C@@H](O)CC(C)(C)C1
not listed: [9] | [10]
inactive: all other assays above

COc1cc([C@@H]2c3cc4c(cc3[C@@H](O[C@@H]3O[C@@H]5CO[C@@H](C)O[C@H]5[C@H](O)[C@H]3O)[C@H]3COC(=O)[C@H]23)OCO4)cc(OC)c1O
not listed: [4] | [8] | [10]
inactive: all other assays above

CN(C)CCOC(C)(c1ccccc1)c1ccccn1 (configuration not stated)
inactive: [1] | [2] | [3] | [5] | [6] | [7]

CCCCN(CCCC)C(=O)N(CCCC)CCCC
inactive: [2] | [3]
active: [1] 24.5 µM | [4] 54.8 µM | [5] 53.7 µM | [9] 52.2 µM | [6] 8.86 µM | [7] 58.9 µM

CCOC(=O)c1ccc(N)cc1
active: [9] 25.7 µM
not listed: [4] | [10]
inactive: all other assays above

CCCC(O)C(O)CO (configuration not stated)
not listed: [4] | [10]
inactive: all other assays above

CCCOCCO
not listed: [4] | [10]
inactive: all other assays above

CC(=O)C(C)O (configuration not stated)
not listed: [4] | [10]
inactive: all other assays above

CC(=O)O[C@@H]1CC2CCC1(C)C2(C)C (some centres not stated)
not listed: [4] | [10]
inactive: all other assays above

CC(=O)O[C@@H]1C[C@@H]2CC[C@@]1(C)C2(C)C
not listed: [9] | [10]
inactive: all other assays above

COc1ccccc1[N+](=O)[O-]
not listed: [3] | [10]
inactive: all other assays above

CS(=O)(=O)c1ccc(Cl)cc1
not listed: [1]
inactive: all other assays above

CC1(C)CCC[C@]2(C)[C@H]3CCO[C@]3(C)CC[C@@H]12
active: [9] 178 µM
not listed: [1]
inactive: all other assays above

O=C1OC(=O)c2c(Br)c(Br)c(Br)c(Br)c21
not listed: [1]
inactive: all other assays above

CC(CN=Cc1ccccc1O)N=Cc1ccccc1O (configuration not stated)
active: [4] 72.3 µM | [6] 26.8 µM
not listed: [1]
inactive: all other assays above

O=c1[nH]c(=O)c2cn[nH]c2[nH]1
not listed: [1]
inactive: all other assays above

CCCOC(=O)c1c(Cl)c(Cl)c(Cl)c(Cl)c1C(=O)OCCC
active: [2] 62.1 µM | [6] 162 µM
not listed: [1]
inactive: all other assays above

CCCC(=O)c1ccccc1
not listed: [1]
inactive: all other assays above

Cc1occc(=O)c1OC(=O)C(C)C
not listed: [1]
inactive: all other assays above

C=C(C)[C@H]1CC=C(C)C(=O)C1
not listed: [1] | [6] | [7]
inactive: all other assays above

CCCSc1ccc2nc(NC(=O)OC)[nH]c2c1
not listed: [1]
inactive: all other assays above

C#CC(C)(O)CC(C)C (configuration not stated)
not listed: [1]
inactive: all other assays above

CCOc1ccc(N=Nc2ccc(C=Cc3ccc(N=Nc4ccc(OCC)cc4)cc3S(=O)(=O)O)c(S(=O)(=O)O)c2)cc1
not listed: [1]
inactive: all other assays above

CN1C(=O)c2ccccc2C1=O
not listed: [1]
inactive: all other assays above

CN(C)C(=O)Nc1ccc(Oc2ccc(Cl)cc2)cc1
active: [9] 181 µM
not listed: [1]
inactive: all other assays above
